According to PubChem BioAssay (NCI):
About 83,000 compounds went through this panel and 20% of them were active in at least one assay; those are over-represented in the sample as a whole.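 Step 1: grow cells in 96-well plates. Step 2: add test compound at a single concentration. Step 3: incubate 48 h. Step 4: record percent growth.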 A number with no mark means an inactive call. Active and inactive are the calls of the source. The calls were made as follows: active = growth percent below 10; inactive = the rest.

Experiments:
Experiment in all cases: NCI-60 one-dose screen, 48 h (100 = growth as untreated, 0 = no growth, -100 = all killed)
Settings in all cases: 10 µM unless noted
SR leukemia = tested on: SR leukemia
RPMI-8226 leukemia = tested on: RPMI-8226 leukemia
OVCAR-8 ovarian = tested on: OVCAR-8 ovarian
OVCAR-5 ovarian = tested on: OVCAR-5 ovarian
OVCAR-4 ovarian = tested on: OVCAR-4 ovarian
SK-OV-3 ovarian = tested on: SK-OV-3 ovarian
IGROV1 ovarian = tested on: IGROV1 ovarian
OVCAR-3 ovarian = tested on: OVCAR-3 ovarian
HS 578T breast = tested on: HS 578T breast
NCI/ADR-RES ovarian = tested on: NCI/ADR-RES ovarian
T-47D breast = tested on: T-47D breast
BT-549 breast = tested on: BT-549 breast
MDA-MB-435 melanoma = tested on: MDA-MB-435 melanoma
SW-620 colon = tested on: SW-620 colon
MCF7 breast = tested on: MCF7 breast
HCT-116 colon = tested on: HCT-116 colon
HCC-2998 colon = tested on: HCC-2998 colon
KM12 colon = tested on: KM12 colon

**Q.** For `COc1ccc2c(c1)c(C(=O)c1nc(-c3cn(C)c4ccccc34)no1)cn2C`, which growth (SR leukemia) is on record?
**A.** 44.7%

**Q.** And the growth (RPMI-8226 leukemia)?
**A.** 93.6%

**Q.** What about the growth (OVCAR-8 ovarian) of the same molecule?
**A.** 97.9%

**Q.** What about the growth (OVCAR-5 ovarian) of the same molecule?
**A.** 107%

**Q.** What about the growth (OVCAR-4 ovarian) of the same molecule?
**A.** 95.8%

**Q.** What about the growth (SK-OV-3 ovarian) of the same molecule?
**A.** 84.5%

**Q.** And the growth (IGROV1 ovarian)?
**A.** 86.5%

**Q.** What about the growth (OVCAR-3 ovarian) of the same molecule?
**A.** 109%

**Q.** What about the growth (HS 578T breast) of the same molecule?
**A.** 88.2%

**Q.** What about the growth (NCI/ADR-RES ovarian) of the same molecule?
**A.** 94.3%

**Q.** And the growth (T-47D breast)?
**A.** 77.5%

**Q.** What about the growth (BT-549 breast) of the same molecule?
**A.** 98%

**Q.** What about the growth (MDA-MB-435 melanoma) of the same molecule?
**A.** 76.7%

**Q.** And the growth (SW-620 colon)?
**A.** 87%

**Q.** And the growth (MCF7 breast)?
**A.** 24%

**Q.** And the growth (HCT-116 colon)?
**A.** 99.5%

**Q.** And the growth (HCC-2998 colon)?
**A.** 95.3%

**Q.** And the growth (KM12 colon)?
**A.** 81%

**Q.** Which results are given for `Cn1cc(-c2csc(-c3cn(CCOC(N)=O)c4ccccc34)n2)c2cccnc21`?
**A.** growth (SR leukemia): 20.3%; growth (RPMI-8226 leukemia): 74.1%; growth (OVCAR-8 ovarian): 89.4%; growth (OVCAR-5 ovarian): 104%; growth (OVCAR-4 ovarian): 102%; growth (SK-OV-3 ovarian): 95.2%; growth (IGROV1 ovarian): 77.7%; growth (OVCAR-3 ovarian): 94.9%; growth (HS 578T breast): 92.6%; growth (NCI/ADR-RES ovarian): 82.9%; growth (T-47D breast): 45.8%; growth (BT-549 breast): 79.5%; growth (MDA-MB-435 melanoma): 8.15% (active); growth (SW-620 colon): 67.9%; growth (MCF7 breast): 58.2%; growth (HCT-116 colon): 86.5%; growth (HCC-2998 colon): 90.4%; growth (KM12 colon): 67%

**Q.** What does the source list for `COc1ccccc1/C=C1\COc2ccc(O)cc2C1=O`?
**A.** growth (SR leukemia): 11.5%; growth (RPMI-8226 leukemia): 4.74% (active); growth (OVCAR-8 ovarian): 49.4%; growth (OVCAR-5 ovarian): 103%; growth (OVCAR-4 ovarian): 81.2%; growth (SK-OV-3 ovarian): 99.1%; growth (IGROV1 ovarian): 84.7%; growth (OVCAR-3 ovarian): 76.2%; growth (HS 578T breast): 83.5%; growth (NCI/ADR-RES ovarian): 38.1%; growth (T-47D breast): 82.8%; growth (BT-549 breast): 76.2%; growth (MDA-MB-435 melanoma): 14.9%; growth (SW-620 colon): 9.45% (active); growth (MCF7 breast): 12.8%; growth (HCT-116 colon): 42%; growth (HCC-2998 colon): 113%; growth (KM12 colon): 16.6%

**Q.** Which growth (SR leukemia) does the source give for `Fc1ccccc1-c1cnn2cc(-c3ccccc3)cnc12` here?
**A.** 81.8%

**Q.** And the growth (RPMI-8226 leukemia)?
**A.** 98%

**Q.** What about the growth (OVCAR-8 ovarian) of the same molecule?
**A.** 94.1%

**Q.** What about the growth (OVCAR-5 ovarian) of the same molecule?
**A.** 109%

**Q.** And the growth (OVCAR-4 ovarian)?
**A.** 98.5%

**Q.** And the growth (SK-OV-3 ovarian)?
**A.** 98%

**Q.** What about the growth (IGROV1 ovarian) of the same molecule?
**A.** 88%

**Q.** And the growth (OVCAR-3 ovarian)?
**A.** 109%

**Q.** What about the growth (HS 578T breast) of the same molecule?
**A.** 93%

**Q.** And the growth (NCI/ADR-RES ovarian)?
**A.** 95%

**Q.** What about the growth (T-47D breast) of the same molecule?
**A.** 98.1%

**Q.** What about the growth (BT-549 breast) of the same molecule?
**A.** 98.7%

**Q.** What about the growth (MDA-MB-435 melanoma) of the same molecule?
**A.** 75.6%

**Q.** And the growth (SW-620 colon)?
**A.** 92.2%

**Q.** What about the growth (MCF7 breast) of the same molecule?
**A.** 68.1%

**Q.** What about the growth (HCT-116 colon) of the same molecule?
**A.** 91.3%

**Q.** And the growth (HCC-2998 colon)?
**A.** 92.8%

**Q.** What about the growth (KM12 colon) of the same molecule?
**A.** 59.3%

**Q.** Which growth (SR leukemia) does the source give for `Cc1ccc(C(=O)Nc2ccc(CN3CCN(C)CC3)c(C(F)(F)F)c2)cc1C#Cc1cnc(N)cc1C#N` here?
**A.** -29.8% (active)

**Q.** And the growth (RPMI-8226 leukemia)?
**A.** -24.4% (active)

**Q.** And the growth (OVCAR-8 ovarian)?
**A.** -32.9% (active)

**Q.** What about the growth (OVCAR-5 ovarian) of the same molecule?
**A.** 12.8%

**Q.** And the growth (OVCAR-4 ovarian)?
**A.** 5.13% (active)

**Q.** And the growth (SK-OV-3 ovarian)?
**A.** -7.98% (active)

**Q.** What about the growth (IGROV1 ovarian) of the same molecule?
**A.** -47.7% (active)

**Q.** What about the growth (OVCAR-3 ovarian) of the same molecule?
**A.** -40.1% (active)

**Q.** What about the growth (HS 578T breast) of the same molecule?
**A.** -23.5% (active)

**Q.** What about the growth (NCI/ADR-RES ovarian) of the same molecule?
**A.** -27.3% (active)

**Q.** What about the growth (T-47D breast) of the same molecule?
**A.** -4.9% (active)

**Q.** And the growth (BT-549 breast)?
**A.** 13.9%

**Q.** What about the growth (MDA-MB-435 melanoma) of the same molecule?
**A.** -90.7% (active)

**Q.** And the growth (SW-620 colon)?
**A.** -81.2% (active)

**Q.** And the growth (MCF7 breast)?
**A.** -75.5% (active)

**Q.** What about the growth (HCT-116 colon) of the same molecule?
**A.** -87% (active)

**Q.** And the growth (HCC-2998 colon)?
**A.** -77.3% (active)

**Q.** And the growth (KM12 colon)?
**A.** -69.8% (active)

**Q.** Which results are given for `COc1ccc(Nc2ncnc3ccc(-c4cncc(NS(C)(=O)=O)c4)cc23)cc1Cl`?
**A.** growth (SR leukemia): 11.2%; growth (RPMI-8226 leukemia): 24.9%; growth (OVCAR-8 ovarian): 46.2%; growth (OVCAR-5 ovarian): 45.1%; growth (OVCAR-4 ovarian): 57.5%; growth (SK-OV-3 ovarian): 21.6%; growth (IGROV1 ovarian): 3.39% (active); growth (OVCAR-3 ovarian): 15.2%; growth (HS 578T breast): -3.14% (active); growth (NCI/ADR-RES ovarian): 86%; growth (T-47D breast): -13.6% (active); growth (BT-549 breast): 24.5%; growth (MDA-MB-435 melanoma): 49.1%; growth (SW-620 colon): 37.7%; growth (MCF7 breast): 15%; growth (HCT-116 colon): 19.1%; growth (HCC-2998 colon): 49.3%; growth (KM12 colon): 61%

**Q.** For `N=c1ccccn1CCO`, which growth (SR leukemia) is on record?
**A.** 87.7%

**Q.** And the growth (RPMI-8226 leukemia)?
**A.** 98.3%

**Q.** And the growth (OVCAR-8 ovarian)?
**A.** 104%

**Q.** And the growth (OVCAR-5 ovarian)?
**A.** 99%

**Q.** What about the growth (OVCAR-4 ovarian) of the same molecule?
**A.** 122%

**Q.** And the growth (SK-OV-3 ovarian)?
**A.** 100%

**Q.** And the growth (IGROV1 ovarian)?
**A.** 112%

**Q.** And the growth (OVCAR-3 ovarian)?
**A.** 121%

**Q.** And the growth (HS 578T breast)?
**A.** 110%

**Q.** And the growth (NCI/ADR-RES ovarian)?
**A.** 116%

**Q.** What about the growth (T-47D breast) of the same molecule?
**A.** 103%

**Q.** What about the growth (BT-549 breast) of the same molecule?
**A.** 113%

**Q.** And the growth (MDA-MB-435 melanoma)?
**A.** 113%

**Q.** And the growth (SW-620 colon)?
**A.** 114%

**Q.** And the growth (MCF7 breast)?
**A.** 102%

**Q.** And the growth (HCT-116 colon)?
**A.** 100%

**Q.** What about the growth (HCC-2998 colon) of the same molecule?
**A.** 94.6%

**Q.** What about the growth (KM12 colon) of the same molecule?
**A.** 112%

**Q.** With `CN1CCN(CCNC(=O)c2cccc(CN3c4cccc5c4C(=Cc4cccnc43)N(C)C5=O)c2)CC1` as the molecule, how does the growth (SR leukemia) read?
**A.** 33.5%

**Q.** And the growth (RPMI-8226 leukemia)?
**A.** 2.26% (active)

**Q.** And the growth (OVCAR-8 ovarian)?
**A.** 40.8%

**Q.** What about the growth (OVCAR-5 ovarian) of the same molecule?
**A.** 42%

**Q.** And the growth (OVCAR-4 ovarian)?
**A.** 37.4%

**Q.** And the growth (SK-OV-3 ovarian)?
**A.** 18.2%

**Q.** What about the growth (IGROV1 ovarian) of the same molecule?
**A.** 18.6%

**Q.** And the growth (OVCAR-3 ovarian)?
**A.** 34.3%

**Q.** And the growth (HS 578T breast)?
**A.** -6.06% (active)

**Q.** And the growth (NCI/ADR-RES ovarian)?
**A.** 80.9%

**Q.** What about the growth (T-47D breast) of the same molecule?
**A.** 34.8%

**Q.** And the growth (BT-549 breast)?
**A.** 57.5%

**Q.** And the growth (MDA-MB-435 melanoma)?
**A.** 39.8%

**Q.** And the growth (SW-620 colon)?
**A.** 52.7%

**Q.** What about the growth (MCF7 breast) of the same molecule?
**A.** 16.6%

**Q.** What about the growth (HCT-116 colon) of the same molecule?
**A.** 25.8%

**Q.** What about the growth (HCC-2998 colon) of the same molecule?
**A.** 39.8%

**Q.** What about the growth (KM12 colon) of the same molecule?
**A.** 44.6%
